This is a sample that favours compounds with a hit; in the whole collection about 10% have one here.
Luciferase inh = Photinus pyralis luciferase inhibition; P08659; purified P. pyralis luciferase, luminescence, biochemical; Potency, µM (top dose mostly 115 µM), hits mostly inhibitors; 2.5% of 76,000 active; also: nearly all actives have a fitted effect of over 65% in size
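FLuc 10nM, D-luciferin 10uM, ATP 10uM, Mg acetate 10mM, Tris acetate pH 7.5, Tween/BSA; cpd qHTS; enzyme added last; CCD luminescence.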
GPT2 inhibitor = inhibitors of human GPT2 alanine aminotransferase; 0.25% of 100,000 active; Recombinant GPT2, coupled pyruvate oxidase/HRP Amplex Red fluorescence; Potency, µM (titrated, usually from 57.7 µM), hits mostly inhibitors; Q8TD30; also: nearly all actives have a fitted effect of over 60% in size
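Inhibition is scored from Amplex Red fluorescence generated when pyruvate oxidase and HRP act on pyruvate released by GPT2. Reactions contain 10ng/uL enzyme, 250uM a-KG and 2mM L-alanine and run 30 min at room temperature.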
HEK cytotox = cytotoxic compounds in HEK 293 cells; HEK 293 viability, ATP luminescence (CellTiter-Glo), 48-72 h; AID 1345083; Potency, µM (highest dose often 115 µM), hits mostly inhibitors; 6.6% of 94,000 active; also: nearly all actives have a fitted effect of over 60% in size
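HEK 293 seeded at 250 cells/well receive compound via pintool. After 48 or 72 hr at 37 degree Celsius, 5% CO2 and 95% humidity, CellTiter-Glo is dispensed and luminescence read following 10 min at room temperature.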
NIH3T3 tox = kills NIH 3T3 cells; NIH 3T3 viability, CellTiter-Glo ATP luminescence, 48-72 h; Potency, µM (highest dose often 96.7 µM), hits mostly inhibitors; 4.3% of 94,000 active; AID 1345082; also: nearly all actives have a fitted effect of over 55% in size
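Cytotoxicity is measured as loss of cellular ATP: NIH 3T3 cells (400/well) are exposed to compound for 48 or 72 hr at 37 °C, then CellTiter-Glo luminescence is imaged after 10 min at room temperature.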
NPR1 antag = blocks ANP-stimulated signaling of human Npr1 receptor; P16066; HEK293 hNpr1 GloSensor cGMP, ANP-stimulated luminescence; Potency, µM (highest dose often 46.3 µM), hits mostly inhibitors; 1.6% of 76,000 active; AID 1347048; calls by dose curve; also: nearly all actives have a fitted effect of over 60% in size
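Compound pre-incubated 30 min at room temperature on GloSensor-loaded HEK293 cells stably carrying hNpr1 and the pGS-40F cGMP biosensor. Stimulation uses hNppA at 0.1 nM final; luminescence is taken at baseline and 20 min post-agonist.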
Of the large screens only hits and unclear results are named; the others gave an inactive call. Unless noted, calls follow the shape of the dose curve; as a rule, active = well fitted curve in the direction sought with a large enough effect; inconclusive = small, poorly fitted or top-dose-only effect, or another doubt; inactive = no such curve, though single readings can be large; an effect the other way counts as inactive or inconclusive.

CSc1ccc(-c2cccc(CN3CCC(NC(=O)c4ccc(Cl)cc4)CC3)c2)cc1	none (no result: Luciferase inh, GPT2 inhibitor, NPR1 antag)
CC(C)C[C@@H]1N[C@H](C(=O)NC2CC2)Cc2cn(Cc3nccn3C)c3cccc1c23	HEK cytotox inconclusive, NIH3T3 tox inconclusive
CCc1ccc(NC(=O)c2ccc3c(c2)N(C)C2CCCCCN2C3=O)cc1 (stereo not given)	Luciferase inh inconclusive, HEK cytotox inconclusive
C[C@]12C=CC(=O)C=C1CC[C@@H]1C2=CC[C@]2(C)[C@@H](C(=O)CN3CCN(c4cc(N5CCCC5)nc(N5CCCC5)n4)CC3)CC[C@@H]12	GPT2 inhibitor 0.71µM (no result: Luciferase inh, HEK cytotox, NIH3T3 tox, NPR1 antag)
CN1CCc2c([nH]c3ccccc23)C12CCN(C(=O)c1ccsc1)CC2	HEK cytotox 40µM, NIH3T3 tox inconclusive
CC(C)CCNC(=O)c1c(OCC2CC2)cc(=O)n2c1CCCCC2	HEK cytotox inconclusive, NIH3T3 tox 35µM
CNC(=O)c1cc(C)nc2onc(C3CCN(C(=O)c4ccc(Cl)nc4)C3)c12 (stereo not given)	none (no result: Luciferase inh, GPT2 inhibitor, NPR1 antag)
Cc1ncccc1C(=O)N1CCCN(Cc2ccncc2)C(c2ccccc2)CC(=O)NCC1 (stereo not given)	none
O=C1COc2ccc(Oc3ccccc3)nc2CN1CCOc1ccccc1	HEK cytotox 100µM, NIH3T3 tox inconclusive, NPR1 antag inconclusive
COc1cccc(-c2ccc(CN3CCCC(NC(=O)Nc4ccccc4)C3)cc2)c1 (stereo not given)	HEK cytotox inconclusive, NIH3T3 tox 22µM (no result: Luciferase inh, NPR1 antag)
O=C(NC1CC1)C1CCN(C(=O)c2ccc(-c3cncnc3)cc2)CC1	none (no result: Luciferase inh, NPR1 antag)
Cc1cccc(-c2nc3ccc(C(=O)NCc4ccccc4)cc3o2)n1	HEK cytotox inconclusive, NIH3T3 tox inconclusive (no result: Luciferase inh, NPR1 antag)
CCc1cccc2c(C(CC(=O)NCCc3ccc(OC)c(OC)c3)c3ccccc3OC)c[nH]c12 (stereo not given)	HEK cytotox 35µM, NIH3T3 tox inconclusive
Cc1n[nH]c(C)c1CNC(=O)C1CCN(C(=O)c2ncn3c2COC(c2ccc(F)cc2)C3)CC1 (stereo not given)	Luciferase inh 25µM
Cc1noc2c(NCc3cccnc3)cc(-c3ccc(F)cc3)nc12	HEK cytotox inconclusive, NIH3T3 tox inconclusive
COc1ccc(NC(=O)N[C@H]2C[C@@H](c3nc(-c4ccc(F)cc4)no3)N(C)C2)cc1	GPT2 inhibitor inconclusive, NIH3T3 tox inconclusive
Cc1ccc(C(=O)CCc2nc(C3CC(=O)N(C4CCCCC4)C3)no2)cc1 (stereo not given)	HEK cytotox 39.8µM, NIH3T3 tox inconclusive
O=C(c1cccc(Cl)c1)N1CCN(c2cc(-c3ccccc3)[nH]n2)CC1	HEK cytotox 45µM, NIH3T3 tox inconclusive
CN1c2cc(C(=O)Nc3ccc(Cl)c(Cl)c3)ccc2C(=O)N2CCCCC21 (stereo not given)	HEK cytotox inconclusive
COCCCNC(=O)c1ccc2nc(-c3cccnc3)oc2c1	HEK cytotox inconclusive, NIH3T3 tox inconclusive (no result: Luciferase inh, NPR1 antag)
COc1ccc(-c2ccc3c(c2)C(=O)N2CC[C@H](NC(=O)CSC)[C@H]2C(=O)N3)cc1	Luciferase inh 25µM, HEK cytotox inconclusive, NIH3T3 tox inconclusive
CNC(=O)c1cc(C2CC2)nc2onc(C3CCN(C(=O)N4CCOCC4)C3)c12 (stereo not given)	none (no result: Luciferase inh, GPT2 inhibitor, NPR1 antag)
O=C(c1ccccc1Cl)N1CCN(c2nccc(Nc3ccccc3Cl)n2)CC1	HEK cytotox 44.7µM, NIH3T3 tox inconclusive (no result: Luciferase inh, NPR1 antag)
Cc1ccccc1C(=O)N1CCCN(CCn2nc3n(c2=O)CCCC3)CC1	none (no result: Luciferase inh, GPT2 inhibitor, NPR1 antag)
Cc1ccc(-c2nc(C(=O)N3CCN(c4ccc(C)cc4)CC3)no2)cc1	Luciferase inh 14µM
O=C(c1ccc(-c2cccs2)cc1)N1CCC(N[S+](=O)([O-])c2cccs2)CC1	GPT2 inhibitor inconclusive, HEK cytotox 45µM, NIH3T3 tox inconclusive (no result: Luciferase inh, NPR1 antag)
COc1cccc(CC(=O)N2CCC3(CC2)OC(=O)N(Cc2ccccc2F)C3(C)c2ccccc2)c1 (stereo not given)	HEK cytotox inconclusive, NIH3T3 tox 25.1µM
COc1ccc(C2Cn3cnc(C(=O)N4CCC(C(=O)Nc5ccc(F)c(F)c5)CC4)c3CO2)cc1 (stereo not given)	none
Cc1ccc(-c2nnc(C3CN(C(=O)c4cccc(F)c4)CC34CCOCC4)o2)cc1 (stereo not given)	HEK cytotox inconclusive, NIH3T3 tox inconclusive
CCC(=O)N1CCc2c(C(=O)NCc3cc(C)ccc3C)cccc21	none
N#Cc1ccc2nc([C@H]3CCN(Cc4ccc(F)c(F)c4)C3)[nH]c2c1	HEK cytotox inconclusive, NIH3T3 tox 32µM
O=C(NCc1cccc(Br)c1)c1noc(-c2ccc(F)cc2)n1	Luciferase inh inconclusive, HEK cytotox 25µM, NIH3T3 tox 32µM
CN(C)CCNC(=O)C[C@@H]1CCNC[C@@H]1Cc1cc(-c2ccc(C(C)(C)C)cc2)on1	HEK cytotox 32µM, NIH3T3 tox 40µM
COc1cccc(-c2nc(-c3c(C)noc3C)cc3c2cc(C)n3CCN(C)C)c1	HEK cytotox 44.7µM, NIH3T3 tox 10µM
COC(=O)[C@@H]1Cc2c([nH]c3ccccc23)[C@H]2C[C@@H](NCCCn3ccnc3)C[C@@H](c3ccc(F)cc3)N21	HEK cytotox 25µM, NIH3T3 tox 25µM
Cc1cc(C2CC(C(=O)NCCc3ccccc3)CN(C(=O)NC(C)C)C2)ccc1F (stereo not given)	HEK cytotox 40µM, NIH3T3 tox inconclusive
COc1ccc(CN2CCC(CO)(CN3CCCC3)CC2)cc1C	GPT2 inhibitor inconclusive, HEK cytotox 89µM, NIH3T3 tox inconclusive
COc1ccccc1CCC(=O)N1CCN(c2cc(-c3ccccc3)[nH]n2)CC1	HEK cytotox inconclusive, NIH3T3 tox inconclusive
Fc1ccccc1-c1nnc([C@H]2CCN(C3CCOCC3)C2)o1	Luciferase inh 71µM
COc1ncccc1-c1nc(-c2c(C)noc2C)cc2c1cc(C)n2CCN(C)C	HEK cytotox inconclusive, NIH3T3 tox 10µM
CN1CCC(NC(=O)c2cccc3c2CCN3C(=O)Nc2ccccc2)CC1	Luciferase inh 22µM, NIH3T3 tox inconclusive
CC(C)CN1CCCC(c2nc3ccc(F)cc3c(=O)[nH]2)C1 (stereo not given)	HEK cytotox 25µM, NIH3T3 tox 32µM
O=C(NCc1ccccc1)[C@@H]1Cc2nc[nH]c2CN1Cc1ccc(Cl)cc1	HEK cytotox inconclusive, NIH3T3 tox inconclusive
O=C1NCc2ccccc2CC12CCN(Cc1c(F)cccc1Cl)CC2	none (no result: Luciferase inh, NPR1 antag)
O=C1CC(c2ccccc2)N(C(=O)Nc2ccccc2)CCCCCN1 (stereo not given)	none
COc1ccc2c(c1)C(C(=O)N1CCN(c3ccc(C(=O)O)cc3)CC1)=CC(C)(C)CO2	NIH3T3 tox inconclusive (no result: Luciferase inh, GPT2 inhibitor, NPR1 antag)
